# Source: paper PMC4336329 (PLoS ONE, 2015)
# Out of some 310,000 compounds screened, about 14,000 (4.5%) showed an effect of 50% or more. The effect is printed as a negative number. Shown is part of a subset that was picked to be rich in strong results.
# Molecular target: human ether-à-go-go-related gene (hERG) potassium channel (human, UniProt Q12809)
# Experiment: primary screen, population patch clamp on CHO cells stably expressing hERG; higher = less effect of the substance
# 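Further: peak tail current of the secondary pulse compared with the same well before compound.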
# Sequence of human ether-à-go-go-related gene (hERG) potassium channel (Q12809 whole entry, looked up): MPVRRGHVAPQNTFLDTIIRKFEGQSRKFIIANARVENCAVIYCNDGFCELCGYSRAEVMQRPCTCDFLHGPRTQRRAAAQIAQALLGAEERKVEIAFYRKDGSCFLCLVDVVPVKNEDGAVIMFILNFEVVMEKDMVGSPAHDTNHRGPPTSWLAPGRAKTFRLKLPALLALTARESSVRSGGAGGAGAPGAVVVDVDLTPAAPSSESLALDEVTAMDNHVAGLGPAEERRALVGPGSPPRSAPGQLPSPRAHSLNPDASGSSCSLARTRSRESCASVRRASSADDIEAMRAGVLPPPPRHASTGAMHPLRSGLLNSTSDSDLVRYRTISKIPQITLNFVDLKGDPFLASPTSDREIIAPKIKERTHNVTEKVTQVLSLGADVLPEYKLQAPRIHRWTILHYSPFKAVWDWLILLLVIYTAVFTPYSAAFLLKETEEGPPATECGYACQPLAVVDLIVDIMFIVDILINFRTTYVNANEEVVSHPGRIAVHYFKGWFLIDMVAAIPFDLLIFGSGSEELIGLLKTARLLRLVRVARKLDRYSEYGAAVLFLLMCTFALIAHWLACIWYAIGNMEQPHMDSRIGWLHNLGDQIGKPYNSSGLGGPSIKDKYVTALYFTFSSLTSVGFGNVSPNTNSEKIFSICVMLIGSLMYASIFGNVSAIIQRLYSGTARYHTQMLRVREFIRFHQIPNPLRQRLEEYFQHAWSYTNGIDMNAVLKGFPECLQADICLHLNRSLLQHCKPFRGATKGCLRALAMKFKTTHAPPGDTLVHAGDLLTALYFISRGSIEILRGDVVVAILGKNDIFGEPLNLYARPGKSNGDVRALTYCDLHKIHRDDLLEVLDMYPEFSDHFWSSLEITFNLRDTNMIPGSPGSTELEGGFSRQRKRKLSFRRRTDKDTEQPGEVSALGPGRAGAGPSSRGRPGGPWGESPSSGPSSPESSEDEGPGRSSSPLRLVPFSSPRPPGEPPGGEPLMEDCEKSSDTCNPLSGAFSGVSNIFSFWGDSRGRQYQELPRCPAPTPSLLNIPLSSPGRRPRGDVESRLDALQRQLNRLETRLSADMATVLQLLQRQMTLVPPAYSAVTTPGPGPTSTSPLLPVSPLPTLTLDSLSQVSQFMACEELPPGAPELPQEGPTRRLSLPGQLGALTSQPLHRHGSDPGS
row,Structure (SMILES),"hERG current change (%, negative = inhibition) at 10uM"
1,COc1ccc(NC(=O)c2cn3c(nc4ccccc43)c(C#N)c2C)cc1,3.29%
2,Cc1nc(N(C)Cc2ccccc2)c2nnn(Cc3ccccc3)c2n1,-37.9%
3,C=CCN1C=C2C(=O)C(C)(OC(=O)CCc3ccccc3)C(=O)C=C2C=C1c1ccc(C#N)cc1 (stereo not shown),-28.8%
4,CCOc1ccc(C(=O)NC2CC(=O)N(c3ccc4c(c3)OCCO4)C2)cc1 (stereo not shown),-10.1%
5,COc1ccc(N2CCN(c3ccnc4cc(Cl)ccc34)CC2)cc1,-36.5%
6,CN(CCCC(=O)Nc1ccncc1)S(=O)(=O)c1ccc(Cl)cc1,-53.8%
7,CCNc1nc(NCC)nc(N(C#N)CCOc2ccccc2)n1,-55.1%
8,NC(=O)c1nsc(C(=O)N(Cc2ccco2)C(C(=O)NCc2ccc(F)cc2)c2ccc(O)cc2)c1N (stereo not shown),-43.8%
9,O=C(NCc1ccco1)C1CCCN(S(=O)(=O)c2ccc(-n3cnnn3)cc2)C1 (stereo not shown),-61.8%
10,Cc1nnc(SCC(=O)Nc2ccc3c(c2)OCCO3)s1,16.9%
11,O=C(Nc1cccnc1)c1sc(Nc2ccccc2F)nc1-c1ccccc1,20.5%
12,O=C(CSc1ccc(-c2cccs2)nn1)Nc1ccccc1,-35%
13,Cc1cccc(OCC(=O)Nc2ccccc2N2CCCCC2)c1,2.17%
14,CC(NC(=O)C(=O)N1CCCCC1)C(c1cccs1)N1CCN(c2ccccc2F)CC1 (stereo not shown),1.73%
15,Cc1cccc([C@@H]2C[C@H]3CN(Cc4cccc(Cl)c4)C(=O)[C@]34CCCN24)n1,-55%
16,O=C(N/C(=C\c1ccccc1)C(=O)N1CCCCC1)c1ccc(Br)o1,15.8%
17,COC(=O)c1cc(CSc2nnc(NC3CCCCC3)s2)oc1C,-10.1%
18,COc1ccc(C(CNC(=O)c2cccc(NS(=O)(=O)c3ccc(C)c(F)c3)c2)N2CCOCC2)cc1 (stereo not shown),-9.43%
19,CC(Sc1nc(N)cc(=O)[nH]1)C(=O)Nc1sc2c(c1C#N)CCCC2 (stereo not shown),1.55%
20,CC(NC(=O)CN1CCN(S(=O)(=O)c2ccc(Br)cc2)CC1)c1ccccc1 (stereo not shown),-36.9%
21,Cc1c(CN2CCC(n3nccc3NC(=O)C3CCOC3)CC2)[nH]c2ccccc12 (stereo not shown),-30.6%
22,CSc1ccccc1N1CCN(C(=O)Nc2ccc3c(c2)NC(=O)CO3)CC1,-56.3%
23,CCOC(=O)c1ccc(-n2ccnc2)c(NC(=O)c2ccc(C(C)(C)C)cc2)c1,-41%

row,Structure (SMILES),"hERG current change (%, negative = inhibition) at 10uM"
1,O=C1CSC(c2cn(-c3ccccc3)nc2-c2cc3ccccc3o2)N1Cc1ccccc1 (stereo not shown),-6.82%
2,O=C(NCc1ccco1)/C(=C/c1cccnc1)NC(=O)c1cccc(Br)c1,-59.6%
3,O=C(O)CNC(=O)c1nc(-c2ccccc2)n(-c2ccccc2)n1,22.9%
4,COc1cc2c(cc1OC)CN(CC(=O)Nc1ccc(C)cc1)CC2,-16.4%
5,CCN1CCN(c2nnc(-c3ccccc3)c3ccccc23)CC1,-36.8%
6,CCCCNC(=O)C1(O)c2cc(Br)ccc2NC(=O)N1c1cccc(OC)c1 (stereo not shown),7.42%
7,Cc1ccc2oc(=O)c3cc(C(=O)NCCN4CCN(C)CC4)sc3c2c1,-18.2%
8,Cn1nnnc1SCC(=O)Nc1ccc(N2CCOCC2)cc1,5.57%
9,CN(CC(=O)Nc1ccc(N2CCOCC2)cc1)CC(=O)Nc1cccc(C#N)c1,-13.9%
10,COC(=O)C1=C(c2ccc(F)cc2OCc2ccccc2)C[C@@H]2CC[C@H]1N2C(=O)NCc1ccccc1,-1.03%
11,O=C(O)C(=O)O.c1csc(-c2nnc(N3CCCCCC3)c3ccccc23)c1,-20.9%
12,Cc1cc(C(=O)CN2C(=O)NC3(CCCc4ccccc43)C2=O)c(C)n1C (stereo not shown),-13.5%
13,COc1ccc2[nH]c(=O)c(CN(c3ccc(C)c(C)c3)S(C)(=O)=O)cc2c1,12.9%
14,O=c1c2[nH]c3ccccc3c2ncn1CCN1CCCCC1,-45.6%
15,CC(C)(O)C#Cc1ccc(CN2CCN(Cc3ccsc3)C(CCO)C2)cc1 (stereo not shown),-21.6%
16,CC(C)CCC1(CCNC(=O)c2cccs2)CCOC(C)(C)C1 (stereo not shown),-8.99%
17,CCOC(=O)Nc1ccc(C(=O)/C=C/c2ccccc2)cc1,-7.78%
18,Cc1cccc(N2CCN(CC(=O)NCc3ccc(Cl)cc3)CC2)c1C,-29.2%
19,COc1ccc(-c2cc(C(=O)N3CCN(Cc4ccc5c(c4)OCO5)CC3)on2)cc1OC,2.8%
20,Cc1cc(N2CCCC2)nc2ccc(NC(=S)NC(C)C)cc12,-71.6%
21,CC1CCCCN1CCNC(=O)CCc1nnc2n(Cc3ccccc3)c(=O)c3ccccc3n12 (stereo not shown),-51.6%
22,CC1CCCN(C(=O)Cn2c3ccccc3c3nc4n(c(=O)c32)CCS4)C1 (stereo not shown),-3.59%
23,CC1(OC(=O)CCc2ccccc2)C(=O)C=C2C=C(c3ccc(C#N)cc3)N(c3ccccc3)C=C2C1=O (stereo not shown),14.3%

row,Structure (SMILES),"hERG current change (%, negative = inhibition) at 10uM"
1,CC(C)Cc1ccc(C(C)C(N)=NCCc2ccccc2)cc1.Cl (stereo not shown),-67.5%
2,COc1ccc(OC)c(CNc2ccc(F)c(Cl)c2)c1,2.7%
3,Cc1cc2nc3n(c2cc1C)CC1CC(C(=O)NCC2CC2)N(C)C31 (stereo not shown),-1.83%
4,Cc1ccc(-c2noc(-c3ccccc3C(=O)N3CCN(C)CC3)n2)cc1,-51.2%
5,NC(=O)COC(=O)CC12CC3CC(CC(Br)(C3)C1)C2,24.6%
6,COc1ccccc1NC(=O)CCCCC(=O)Nc1ccccc1OC,7.88%
7,Cc1ccc(NC(=O)CSc2nnc3ccc(-c4cccnc4)nn23)cc1,-49.3%
8,O=C(O)C(=O)O.Oc1ccccc1CN1CCC(C(O)(c2ccccc2)c2ccccc2)CC1,-68.5%
9,CN(CC(=O)Nc1ccccc1Br)C(=O)CN1CCN(Cc2ccc(Cl)cc2)CC1,-66.9%
10,c1ccc(-n2cc(CN3CCCC(CN4CCCC4)C3)c(-c3ccc4c(c3)OCO4)n2)cc1 (stereo not shown),-29.2%
11,CCCC(=O)N1CCN(c2ccc(NC(=O)c3ccc(Br)o3)cc2)CC1,-8.1%
12,O=C(c1ccc(Cl)c(S(=O)(=O)N2CCCC2)c1)N1CCCCC1,3.08%
13,Cc1nc2c3cc(Cl)ccc3n(CCN3CCCCC3)c2s1.Cl,-70%
14,C=C(C)CNc1cc(S(=O)(=O)N2CCOCC2)ccc1Oc1ccccc1,-21.3%
15,C=CCNC(=O)c1ccc(N(Cc2ccc(Cl)cc2)S(C)(=O)=O)cc1,-33.5%
16,O=C(Nc1ccc(Oc2ccccc2)nc1)C1CCN(Cc2cccc(F)c2)CC1,-49.8%
17,COC(CNC(=O)CC1C(=O)N(Cc2ccccc2)C(C)c2nc3ccccc3n21)OC (stereo not shown),9.2%
18,Cc1ccc(S(=O)(=O)NCc2ccccc2)cc1C(=O)N(C)Cc1ccc(F)cc1,5.11%
19,O=C(NNc1nc2ccccc2nc1C(F)(F)F)c1ccccc1,11.9%
20,COc1ccc(OC)c(/C=C/C(=O)OCC(=O)Nc2nnc(-c3ccccc3)o2)c1,-3.14%
21,Cc1ncoc1C(=O)N1CCc2c([nH]c3ccccc23)C1C(C)(C)C (stereo not shown),-65.3%
22,Cc1ccc(-n2nc(C)c(Sc3ccccc3[N+](=O)[O-])c2N)cc1,-17.2%
23,c1ccc2c(NC3CCCC3)nnc(NC3CCCC3)c2c1,-74.9%

row,Structure (SMILES),"hERG current change (%, negative = inhibition) at 10uM"
1,CCN1CCN(CC(=O)N2CCCC(C(=O)c3ccc(Oc4ccccc4)cc3)C2)CC1 (stereo not shown),-52.7%
2,COC(=O)CN1C(C)=Nc2ccc(C)cc2C1c1ccccc1 (stereo not shown),-43.1%
3,CCOC(=O)c1c(O)c2ccccc2n(C)c1=O,27.7%
4,Cc1nc2ccccc2c(=O)n1/N=C/c1ccccc1Cl,12.8%
5,COc1cc2c(cc1OC)C(c1ccccc1F)OC(=O)C2 (stereo not shown),6.96%
6,CC1=C(C(=O)Nc2ccccc2)C(c2ccc3c(c2)OCO3)C2=C(CCCC2=O)N1 (stereo not shown),-14.2%
7,Cc1ccc(S(=O)(=O)N2CCCCC2)cc1C(=O)NCCc1ccccc1,11.2%
8,O=C(c1ccccc1)N1CCN(Cc2c[nH]c3ccccc23)CC1,-16.4%
9,COc1ccc(C(=O)CSc2nnc(-c3ccoc3C)n2CC2CCCO2)cc1 (stereo not shown),-11.7%
10,Cc1ccc(C)c(CN2CCC(CNC(=O)Nc3ccc(Cl)cc3)CC2)c1,-68.6%
11,Cc1ccccc1SCC(=O)OCC(=O)Nc1ccc(N(C)C)cc1,10.4%
12,Cc1ccc(C(=O)NC2CC3CCCC(C2)N3Cc2ccccc2)cc1 (stereo not shown),-40.4%
13,O=C(c1c(Cl)cccc1Cl)N1CCN(c2cccc3[nH]ccc23)CC1,22.3%
14,CSc1ccc(CN2CCN(Cc3ccc([N+](=O)[O-])cc3)CC2)cc1.O=C(O)C(=O)O,-78.1%
15,O=C(COC(=O)c1cc([N+](=O)[O-])ccc1N1CCOCC1)c1ccccc1,-20.1%
16,COc1ccc(C2Nc3ccccc3C(=O)N2O)cc1CN1CCOCC1 (stereo not shown),-2.72%
17,CC(C)(C)NC(=O)NC(=O)CN1C(=O)NC(C)(c2ccccc2)C1=O (stereo not shown),15.8%
18,Fc1ccc(CNC(=S)Nc2ccc(OC(F)F)cc2)cc1,-20.6%
19,Cc1cccc(C(=O)N=c2c(C#N)cc3c(=O)n4cccc(C)c4nc3n2Cc2ccco2)c1,-65%
20,O=C(Cn1cc(C(F)(F)F)ccc1=O)N/N=C/c1ccccc1O,-7.65%
21,NC1=NC[C@@H](Cc2ccc(O)cc2)N1CCc1cccc(F)c1,5.43%
22,CCOC(=O)c1cccc(C(=O)Oc2ccccc2)n1,14.6%
